Source: PubChem BioAssay (The Scripps Research Institute Molecular Screening Center)
Sampled rows, rich in hits. Any-hit rate of the full collection: about 4.1%.
DAX1 inh-1 – DAX1 (NR0B1) inhibition, primary screen; HEK293T StAR-luciferase reporter, SF-1/DAX-1 repression relief; inhibition, % at 6.8 µM; actives 1.1% (n = 370,000); AID 652010;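 active means inhibition above the mean over all tested compounds plus 3 SD, cut at about 3.6% in these data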;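 further: 0% = DAX-1 cells with DMSO and 100% = cells lacking DAX-1 with DMSO; higher inhibition means more luminescence from relief of DAX-1 repression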
hgDAF-12 ag – hgDAF-12 agonism, primary luciferase screen. actives 1.8% (n = 370,000). activation, % at 6.8 µM. AID 687014. HEK293 GAL4-hgDAF12 UAS-luciferase reporter, agonist luminescence; normalized to butyrate control;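 active means activation above a cutoff set at the mean of all screened compounds plus 3 SD, cut at about 10% in these data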;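 further: 0% = DMSO wells and 100% = sodium butyrate wells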
ssDAF-12 act – activates DAF-12 receptor from parasite S. stercoralis | activation, % at 6.8 µM | actives 1% (n = 370,000) | HEK293 ssDAF-12/GRIP1 lit1-tk-luc reporter, luminescence; % of 3 µM dafachronic acid response;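 active means activation above the mean over all tested compounds plus 3 SD, cut at about 0.9% in these data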;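 further: 0% = DMSO-only wells and 100% = 3 µM delta7-dafachronic acid wells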
DAX1 inh-2 – inhibitors of human orphan nuclear receptor DAX1 (NR0B1) | HEK293 Gal4-DAX1 luciferase reporter, luminescence | P51843 | inhibition, % at 6.75 µM | AID 504766 | actives 0.99% (n = 340,000);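 active means inhibition above the mean over all tested compounds plus 3 SD, cut at about 4.2% in these data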;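 further: 0% = DAX1-transfected cells with DMSO and 100% = empty-vector control cells with DMSO; inhibition shows as a rise in luminescence from relieved DAX1 repression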
Target sequence (P51843 207-470 limits assumed): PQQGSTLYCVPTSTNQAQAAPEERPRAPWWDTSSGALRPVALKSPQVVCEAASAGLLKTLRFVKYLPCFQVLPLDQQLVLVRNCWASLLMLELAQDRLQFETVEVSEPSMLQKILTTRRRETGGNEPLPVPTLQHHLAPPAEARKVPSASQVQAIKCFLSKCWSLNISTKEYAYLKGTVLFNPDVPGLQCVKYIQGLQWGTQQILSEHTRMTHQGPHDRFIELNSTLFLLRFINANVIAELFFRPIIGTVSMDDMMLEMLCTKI
hcDAF-12 act – activators of H. contortus DAF-12 nuclear receptor; activation, % at 6.8 µM; actives 1.4% (n = 370,000); AID 652067; HEK293 hcDAF-12 lit1-tk-luc reporter, luminescence; 0% DMSO, 100% Δ7-dafachronic acid;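 active means activation above the mean of all tested compounds plus 3 SD, cut at about 5.5% in these data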;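 further: 100% = response to 3 µM Δ7-dafachronic acid high control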
The depositor's hits bear a star; . = no result shown.

SMILES	DAX1 inh-1	hgDAF-12 ag	ssDAF-12 act	DAX1 inh-2	hcDAF-12 act
COc1ccc(C(=O)c2c3ccccc3[n+]([O-])n2Cc2ccc(C(N)=O)cc2)cc1	0	-2	-2	0	-1
CC(=O)Oc1ccc(/C=C2/Oc3ccccc3C2=O)cc1	0	1	-1	5.3*	1
CC(C)Cn1nc(NC(=O)c2cccs2)c2cc3ccccc3nc21	0	1	-2	5.5*	-1
CC[C@@H](C)[C@@H]1CN([C@@H](C)CN2CCC[C@H]2CN2C(N)=NC[C@@H]2Cc2ccccc2)C(=N)N1CCc1ccc(Cl)c(Cl)c1	.	.	.	5.2*	.
CCCCOc1ccc(C(=O)N/C(=C\c2ccc(OC)cc2)C(=O)OCc2ccco2)cc1	0	-2	-1	0	-2
CC(C)(C)c1ccc(-c2nnc(SCC(=O)Nc3cccc4ccccc34)n2Cc2ccco2)cc1	0	0	-2	.	-3
COc1ccc(Br)cc1S(=O)(=O)NCCN1CCOCC1	1	4	-1	4.5*	-1
Cc1ccc(C(=O)NC2CCCCN(Cc3cccc(Cl)c3)C2=O)c(C)c1 (stereo unspecified)	-1	2	-1	.	-2
Cc1cc2ccccn2c1C(=O)c1ccc([N+](=O)[O-])o1	-6	-10	-3	-2	-4
C=CCNC(=O)CN(C(=O)Cc1ccc(Cl)nc1)c1cccc(Br)c1	0	2	-2	.	-2
O=C(N/N=C/c1ccccn1)c1ccco1	1	10	0	2	0
Cc1ccc2cc(F)c(F)c(F)c2n1	1	7	1.5*	.	2
O=C(N/N=C/c1ccccc1Cl)c1ccc(F)cc1	2	13*	-2	2	3
O=C(Nc1c(-c2ccccc2)nc2ccccn12)c1ccco1	0	-2	-2	1	-1
Nc1c(-c2ccc(Cl)cc2)nnn1-c1ccccc1	2	11*	-1	3	2
CC1(C)OC(=O)C(=NNc2ccccc2)C(=O)O1	-1	-1	0	0	-1
CCCCCCC(=O)NC1CCCCN(Cc2cccc(Cl)c2)C1=O (stereo unspecified)	0	0	-1	.	-3
CCOc1cccc(C(=O)NC2=NCCS2)c1	2	9	1	8.1*	4
CC(=O)c1csc(-c2ccccc2)n1	0	0	-1	5.4*	-1
CCCCn1nnnc1SCC(=O)N1CCN(C(=O)c2ccco2)CC1	1	-1	-1	0	-1
COc1ccc(NCC(=O)NN=C2CCS(=O)(=O)c3ccc(F)cc32)cc1	0	1	-1	.	0
Cc1nn(-c2ccccc2)c(Cl)c1/C=N/NC(=O)c1cccc(S(=O)(=O)N2CCCC2)c1	1	1	-1	-1	2
OCCC1CN(Cc2cccc(-n3cccn3)c2)CCN1Cc1ccccc1 (stereo unspecified)	-1	-1	-1	1	-2
Cc1nnc(SC(C)C(=O)NC2CCCCC2C)n1N (stereo unspecified)	0	-1	-1	4.3*	-2
c1c2c(cc3sc(N4CCCCC4)nc13)OCO2	3	9	1	-1	6.0*
SMILES	DAX1 inh-1	hgDAF-12 ag	ssDAF-12 act	DAX1 inh-2	hcDAF-12 act
CCN(CC)c1ccc(NC(=O)c2cccnc2)cc1	1	4	-1	0	1
O=C(Oc1ccccc1/C=C\C(=O)c1cc2ccccc2o1)c1ccccc1	1	10	0	0	6.2*
Cc1ccc2nc(-c3ccc(SCC(=O)Nc4nnc(C)s4)nc3)[nH]c2c1	4.3*	8	0	3	5.7*
COc1ccc(-c2nc3ccccn3c2C=O)cc1	1	10	0	-1	5.7*
O=C(CCCc1ccccn1)c1ccc(-c2ccccc2)cc1	1	6	0.9*	2	2
Cc1cc(C(=O)Nc2ccc(C)c(S(=O)(=O)N3CCOCC3)c2)c(C)o1	-1	0	-2	-1	-1
